Measurements: PubChem BioAssay (Tox21)
Inconclusive results are not listed. Active and inactive are the calls of the source. Unless noted, the call rests on the fitted dose curve; in most records, active means well fitted curve in the direction sought with a large enough effect in the repeat runs; inconclusive means weak or mixed curves; inactive means no such curve, though single readings can be large; an effect the other way counts as inactive or inconclusive.

Assays:
[1] = target: Luciferin 4-monooxygenase (Photinus pyralis) (UniProt P08659); assay: qHTS assay to identify small molecule inhibitors of firefly luciferase (AID 1224835); further: nearly all actives have a fitted effect of over 25% in size; further: potency means the concentration at half of the fitted maximal effect; on activity change, negative = inhibition: series mostly up to about 120 µM
In short: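 Biochemical qHTS: compounds run as interplate titrations against purified firefly enzyme, with D-luciferin and ATP each at its KM concentration. Light output recorded by CCD imaging.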

[2] = qHTS assay to identify small molecule agonists of the constitutive androstane receptor (CAR) signaling pathway - cell viability counter screen (AID 1224836); further: nearly all actives have a fitted effect of over 45% in size; further: potency means the concentration at half of the fitted maximal effect; on viability change, negative = cytotoxic: series mostly up to about 92 µM
In short: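 Compound titrations (15 concentrations) went onto HepG2-CYP2B6-hCAR cells 4 h after seeding, alongside PK11195 at a final 0.75 uM; a 23 h, 37 C/5% CO2 incubation preceded CellTiter-Fluor viability measurement.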

[3] = qHTS assay to identify small molecule antagonists of the constitutive androstane receptor (CAR) signaling pathway - cell viability counter screen (AID 1224837); further: nearly all actives have a fitted effect of over 45% in size; further: potency means the concentration at half of the fitted maximal effect; on activity change, negative = cytotoxicity: series mostly up to about 92 µM
In short: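 Cells are seeded, rested 4 hr at 37 C/5% CO2, dosed with compound (15-point series) and 50 nM CITCO, incubated a further 23 hr, and then CellTiter-Fluor reagent is added before fluorescence is read. The line is HepG2 with stable hCAR and CYP2B6-2.2kb.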

[4] = target: Nuclear receptor subfamily 1 group I member 3 (Homo sapiens) (UniProt Q14994); assay: qHTS assay to identify small molecule antagonists of the constitutive androstane receptor (CAR) signaling pathway (AID 1224838);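 further: HepG2 cells stably expressing hCAR with CYP2B6 luciferase reporter stimulated by CITCO; nearly all actives have a fitted effect of over 40% in size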
In short: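 Luminescence from a CYP2B6-2.2kb promoter reporter in hCAR-expressing HepG2 cells reflects CAR signaling. Cells received compounds at 15 concentrations and 50 nM CITCO (final), then incubated 24 h at 37 C/5% CO2.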

[5] = target: Nuclear receptor subfamily 1 group I member 3 (Homo sapiens) (UniProt Q14994); assay: qHTS assay to identify small molecule agonists of the constitutive androstane receptor (CAR) signaling pathway (AID 1224839); further: nearly all actives have a fitted effect of over 15% in size; further: potency means the concentration at half of the fitted maximal effect;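 on activation: HepG2 cells stably carrying human CAR and a CYP2B6 luciferase reporter; series mostly up to about 92 µM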
In short: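 In this screen, CAR-driven CYP2B6 promoter activity is measured by luminescence in HepG2-CYP2B6-hCAR cells after 24 h with test compounds and 0.75 uM PK11195 (final concentration).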

[6] = qHTS assay to identify small molecule antagonists of the estrogen related receptor signaling pathway with the pleiotropic PPARgamma coactivator (PGC) from Tox21 10K library - cell viability counter screen (AID 1224840; active means well fitted cell-killing curve with a large enough effect in the repeat runs, not every such curve was filed as active; further: nearly all actives have a fitted effect of over 40% in size; further: potency means the concentration at half of the fitted maximal effect)
In short: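 Cell viability is measured by CellTiter-Fluor fluorescence in PGC/ERR cells that receive compounds after a 6-hour attachment period and are then incubated 17.5 hours at 37 C.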

[7] = target: Thyrotropin receptor (Homo sapiens) (UniProt P16473); assay: qHTS assay to identify small molecule agonists of the thyroid stimulating hormone receptor (TSHR) signaling pathway (AID 1224843; calls by dose curve; further: nearly all actives have a fitted effect of over 45% in size)
In short: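 HEK293/TSHR, 800 cells/well; cpd 30 min RT; add cAMP-d2 + anti-cAMP-cryptate, 1 h RT; fluorescence read on plate reader. 15-pt titration, n=3.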

[8] = qHTS assay to identify small molecule agonists of the hypoxia (HIF-1) signaling pathway - cell viability counter screen (AID 1224844; calls by dose curve; further: nearly all actives have a fitted effect of over 50% in size)
In short: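 Viability counter screen: HRE-bla ME-180 cells plated 5 hrs before compound addition, treated 17 hrs at 37C and 5% CO2, then CellTiter-Glo added after the FRET reporter read; luminescence after 30 min.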

[9] = qHTS assay to identify small molecule agonists of the estrogen related receptor signaling pathway with the pleiotropic PPARgamma coactivator (PGC) from Tox21 10K library (AID 1224842); further: nearly all actives have a fitted effect of over 15% in size
In short: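 PGC/ERR reporter cell line, 2,000 cells per well, incubated 6 h at 37 C before 23 nL compound in DMSO was added. After 18 h at 37 C, One-Glo luminescence read following 30 min at room temperature.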

[10] = qHTS assay to identify small molecule antagonists of the estrogen related receptor signaling pathway with the pleiotropic PPARgamma coactivator (PGC) from Tox21 10K library (AID 1224841; call rule not given here; further: actives are mostly falling curves and most rising ones were filed inactive; nearly all actives have a fitted effect of over 50% in size; further: potency means the concentration at half of the fitted maximal effect; on activity, negative = inhibition: series mostly up to about 92 µM)
In short: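 Cells stably carrying the PGC/ERR reporter, seeded at 2,000 per well, received pin-transferred compounds 6 h post-plating. Exposure lasted 18 h at 37 C. Signal: One-Glo luminescence.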
On the % scale 0 is the no-effect control and ±100 the full control effect.

Luciferin 4-monooxygenase (Photinus pyralis), sequence (P08659 whole entry, looked up): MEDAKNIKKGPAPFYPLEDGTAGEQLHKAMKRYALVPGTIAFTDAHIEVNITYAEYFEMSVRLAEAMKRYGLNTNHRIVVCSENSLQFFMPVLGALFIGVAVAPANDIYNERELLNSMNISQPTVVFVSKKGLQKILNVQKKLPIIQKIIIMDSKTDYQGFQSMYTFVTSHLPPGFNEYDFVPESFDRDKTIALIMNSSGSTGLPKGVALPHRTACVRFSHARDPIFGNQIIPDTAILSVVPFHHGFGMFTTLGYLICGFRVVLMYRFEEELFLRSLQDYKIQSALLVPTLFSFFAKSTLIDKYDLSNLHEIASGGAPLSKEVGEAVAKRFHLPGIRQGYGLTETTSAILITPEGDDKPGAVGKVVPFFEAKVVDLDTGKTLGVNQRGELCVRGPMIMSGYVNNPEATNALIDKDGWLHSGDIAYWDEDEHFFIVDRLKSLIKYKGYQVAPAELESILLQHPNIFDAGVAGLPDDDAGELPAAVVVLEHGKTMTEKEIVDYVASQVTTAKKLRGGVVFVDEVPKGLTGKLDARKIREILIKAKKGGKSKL
Thyrotropin receptor (Homo sapiens), sequence (P16473 whole entry, looked up): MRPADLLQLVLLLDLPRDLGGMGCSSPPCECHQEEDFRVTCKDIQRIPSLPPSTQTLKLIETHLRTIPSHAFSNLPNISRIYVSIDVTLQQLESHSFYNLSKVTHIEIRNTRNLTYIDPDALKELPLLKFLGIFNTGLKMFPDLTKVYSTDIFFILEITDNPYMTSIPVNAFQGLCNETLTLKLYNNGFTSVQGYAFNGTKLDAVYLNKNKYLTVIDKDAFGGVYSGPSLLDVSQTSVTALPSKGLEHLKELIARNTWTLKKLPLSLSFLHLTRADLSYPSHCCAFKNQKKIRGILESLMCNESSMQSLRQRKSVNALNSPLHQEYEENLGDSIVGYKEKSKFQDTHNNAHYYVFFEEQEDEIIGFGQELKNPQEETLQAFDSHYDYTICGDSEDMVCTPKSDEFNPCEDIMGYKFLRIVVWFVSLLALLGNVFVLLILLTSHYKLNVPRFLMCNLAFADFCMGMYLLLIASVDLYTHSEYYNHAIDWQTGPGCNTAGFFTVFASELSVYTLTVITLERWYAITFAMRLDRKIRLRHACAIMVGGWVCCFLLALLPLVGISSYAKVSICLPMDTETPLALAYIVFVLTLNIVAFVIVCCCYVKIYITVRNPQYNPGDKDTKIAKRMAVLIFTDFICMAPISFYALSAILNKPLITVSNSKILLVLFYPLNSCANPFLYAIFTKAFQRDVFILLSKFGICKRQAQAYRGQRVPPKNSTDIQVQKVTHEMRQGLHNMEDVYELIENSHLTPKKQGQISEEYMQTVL
Nuclear receptor subfamily 1 group I member 3 (Homo sapiens), sequence (Q14994 whole entry, looked up): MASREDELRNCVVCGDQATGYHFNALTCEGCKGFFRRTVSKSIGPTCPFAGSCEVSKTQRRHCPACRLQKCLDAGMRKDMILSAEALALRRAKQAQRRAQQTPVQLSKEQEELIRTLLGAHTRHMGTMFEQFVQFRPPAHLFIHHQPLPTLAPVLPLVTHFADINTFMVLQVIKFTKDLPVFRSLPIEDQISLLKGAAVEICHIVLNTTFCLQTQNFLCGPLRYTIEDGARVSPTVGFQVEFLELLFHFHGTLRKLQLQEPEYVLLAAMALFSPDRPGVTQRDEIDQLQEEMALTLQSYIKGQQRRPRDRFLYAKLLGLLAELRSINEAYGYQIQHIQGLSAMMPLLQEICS

CC(C)(C)Cl
inactive: Potency [1] | Potency [2] | Potency [3] | Potency [4] | Potency [5] | Potency [6] | Potency [7] | Potency [8]

O=C(Nc1ccccc1)c1ccccc1O
inactive: Potency [2] | Potency [3] | Potency [4] | Potency [9] | Potency [8]
active: Potency [1] 15.9 µM | Potency [5] 27.3 µM

CCCCC(CC)CN1C(=O)C2C3C=CC(C3)C2C1=O (stereo unspecified)
active: Potency [5] 30.6 µM
inactive: Potency [1] | Potency [2] | Potency [3] | Potency [4] | Potency [6] | Potency [10] | Potency [9] | Potency [8]

CC[N+]1(CC)CCC(=C(c2ccccc2)c2ccccc2)C1C (stereo unspecified)
inactive: Potency [1] | Potency [2] | Potency [3] | Potency [4] | Potency [5] | Potency [6] | Potency [7] | Potency [8]

O=C1CCC(=O)O1
inactive: Potency [1] | Potency [2] | Potency [3] | Potency [4] | Potency [5] | Potency [10] | Potency [9] | Potency [8]

COc1cc2nc(Cl)nc(N)c2cc1OC
inactive: Potency [1] | Potency [2] | Potency [3] | Potency [4] | Potency [5] | Potency [6] | Potency [8]

CN1CCC(=C2c3ccccc3Sc3ccccc32)CC1
inactive: Potency [1] | Potency [2] | Potency [3] | Potency [4] | Potency [5] | Potency [6] | Potency [10] | Potency [9]

CC1(c2ccccc2)OC(C(=O)O)=CC1=O (stereo unspecified)
inactive: Potency [1] | Potency [2] | Potency [3] | Potency [4] | Potency [5] | Potency [6] | Potency [7] | Potency [8]

CCCCC1=NC2(CCCC2)C(=O)N1Cc1ccc(-c2ccccc2-c2nn[nH]n2)cc1
inactive: Potency [1] | Potency [2] | Potency [3] | Potency [4] | Potency [5] | Potency [6] | Potency [8]

COc1ccc(C(=O)Nc2nc3ccccc3c(NCc3ccccc3)c2C#N)cc1
inactive: Potency [1] | Potency [2] | Potency [3] | Potency [4] | Potency [6] | Potency [9] | Potency [7]
active: Potency [5] 21.7 µM

CN1CCC(N(Cc2cccs2)c2ccccc2)CC1
inactive: Potency [1] | Potency [2] | Potency [3] | Potency [4] | Potency [5] | Potency [6] | Potency [10] | Potency [9] | Potency [8]

CC1OC(=O)C(C)OC1=O (stereo unspecified)
inactive: Potency [1] | Potency [2] | Potency [3] | Potency [4] | Potency [5] | Potency [6] | Potency [7] | Potency [8]

CC(=O)c1cccc([N+](=O)[O-])c1
inactive: Potency [1] | Potency [2] | Potency [3] | Potency [4] | Potency [5] | Potency [6] | Potency [8]

NCc1ccccc1Sc1ccccc1CO
inactive: Potency [1] | Potency [2] | Potency [3] | Potency [4] | Potency [6] | Potency [7] | Potency [8]

C/C(=C(\CCOP(=O)(O)O)SC(=O)c1ccccc1)N(C=O)Cc1cnc(C)nc1N
inactive: activity change, negative = inhibition [1] 0.277% [at 10.5 µM] | viability change, negative = cytotoxic [2] -1.07% [at 8.39 µM] | activity change, negative = cytotoxicity [3] 5.24% [at 8.39 µM] | activity, negative = inhibition [4] -18% [at 8.39 µM] | viability change, negative = cytotoxic [6] -2.4% [at 8.39 µM] | activation [7] -3.96% [at 8.39 µM] | activity change, negative = cytotoxicity [8] -1.24% [at 6.97 µM]

CC(=O)NO
inactive: Potency [1] | Potency [2] | Potency [3] | Potency [4] | Potency [5] | Potency [7] | Potency [8]

CCN(CC)c1ccc2c(-c3ccccc3C(=O)O)c3ccc(=[N+](CC)CC)cc-3oc2c1
inactive: Potency [4] | Potency [9]
active: Potency [1] 11.2 µM | Potency [2] 7.7 µM | Potency [3] 7.7 µM | Potency [6] 17.2 µM | Potency [10] 43.3 µM

NCCCN1CCOCC1
inactive: Potency [1] | Potency [2] | Potency [3] | Potency [5] | Potency [6] | Potency [10] | Potency [9] | Potency [7] | Potency [8]

Nc1cccc(S(=O)(=O)c2cccc(N)c2)c1
inactive: Potency [1] | Potency [2] | Potency [3] | Potency [5] | Potency [6] | Potency [10] | Potency [9] | Potency [7] | Potency [8]

CN(C)CCN(Cc1ccc(Cl)cc1)c1ccccn1
inactive: Potency [1] | Potency [2] | Potency [3] | Potency [4] | Potency [6] | Potency [7] | Potency [8]

CCCCC(CC)COC(=O)CCCCCCCCC(=O)OCC(CC)CCCC (stereo unspecified)
inactive: Potency [1] | Potency [2] | Potency [3] | Potency [4] | Potency [6] | Potency [9] | Potency [7] | Potency [8]

CC(C)Nc1ccc(NC(C)C)c2c1C(=O)c1ccccc1C2=O
inactive: Potency [2] | Potency [3] | Potency [5]
active: Potency [1] 33 µM

Nc1ccccc1S(=O)(=O)c1ccccc1
inactive: Potency [1] | Potency [2] | Potency [3] | Potency [4] | Potency [9] | Potency [7] | Potency [8]

CC(=O)c1ccc2c(c1)N(CCCN(C)C)c1ccccc1S2
inactive: Potency [1] | Potency [2] | Potency [3] | Potency [4] | Potency [6] | Potency [7] | Potency [8]
